{"source": "PubChem BioAssay (NCI)", "note": "The panel holds about 83,000 compounds, 20% with a hit somewhere; the sample as a whole holds those more often.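 Single-dose data. Exposure time 48 hours. Values below 10 considered active.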 The source made the active and inactive calls.", "data": [{"tested_on": "RPMI-8226 leukemia", "experiment": "NCI-60 one-dose screen, 48 h (100 = growth as untreated, 0 = no growth, -100 = all killed)", "details": "10 µM unless noted", "values": [{"compound": "CCCOCc1cn[nH]n1", "growth": "111% (inactive)"}, {"compound": "CCN(C(=O)Nc1ccccc1Cl)c1ccccc1", "growth": "107% (inactive)"}, {"compound": "Cc1ccc(O)c(N)c1", "growth": "55.7% (inactive)"}, {"compound": "CC(C)(C)NCCC(O)c1cc(C(F)(F)F)nc2c(C(F)(F)F)cccc12", "note": "(centres undefined)", "growth": "95.7% (inactive)"}, {"compound": "CC1CC2C3CCC4=CC(=O)CCC4(C)C3CCC2(C)C1(O)C(=O)CO", "note": "(centres undefined)", "growth": "77.1% (inactive)"}, {"compound": "c1cc(CNCCNCc2ccncc2)ccn1", "growth": "97.1% (inactive)"}, {"compound": "CC(C)Sc1ncnc2nc[nH]c12", "growth": "118% (inactive)"}, {"compound": "Cc1cc2nc(C)c(C)nc2cc1C", "growth": "89.5% (inactive)"}, {"compound": "NNC(=O)CCCCl", "growth": "114% (inactive)"}, {"compound": "COc1cccc(N=CNc2cccc(OC)c2)c1", "growth": "92% (inactive)"}, {"compound": "Cc1c(Cl)cccc1NC(=S)NC(=O)c1ccccc1", "growth": "73.6% (inactive)"}, {"compound": "Cc1[nH]c(=S)[nH]c(=O)c1C", "growth": "115% (inactive)"}, {"compound": "COc1cc(-c2ccc(NC(=O)CC(C)=O)c(OC)c2)ccc1NC(=O)CC(C)=O", "growth": "95.2% (inactive)"}, {"compound": "Clc1ncnc2nc[nH]c12", "growth": "88.8% (inactive)"}, {"compound": "CN(C)c1ncnc2c1cnn2C", "growth": "89% (inactive)"}, {"compound": "CC1CC(C)S(=O)(=O)C1", "note": "(centres undefined)", "growth": "109% (inactive)"}, {"compound": "Cc1cc(C(=O)NN)c(C#N)c(=O)[nH]1", "growth": "91.2% (inactive)"}]}, {"tested_on": "OVCAR-8 ovarian", "experiment": "NCI-60 one-dose screen, 48 h (100 = growth as untreated, 0 = no growth, -100 = all killed)", "details": "10 µM unless noted", "values": [{"compound": "O=C(OCc1ccccc1)n1nnc2ccccc21", "growth": "105% (inactive)"}, {"compound": "COC1(OC)C2(Cl)C(Cl)=C(Cl)C1(Cl)C1COCC12", "note": "(centres undefined)", "growth": "93.9% (inactive)"}, {"compound": "CCOC(=O)CO", "growth": "109% (inactive)"}, {"compound": "COc1cc(C(=O)NC(=S)NCc2ccncc2)cc(OC)c1OC", "growth": "103% (inactive)"}, {"compound": "Nc1ncnc2c1ncn2C1OC(CO)C2OC21", "note": "(centres undefined)", "growth": "98.7% (inactive)"}, {"compound": "CC(C)(C)[Si](C)(C)OCC1OC(n2cnc3c(N)ncnc32)CC1OS(C)(=O)=O", "note": "(centres undefined)", "growth": "98.6% (inactive)"}, {"compound": "Cc1ccc(C)c(CCO)c1", "growth": "98.8% (inactive)"}, {"compound": "CC(=O)CSc1ncnc2nc[nH]c12", "growth": "99.2% (inactive)"}, {"compound": "CCOC(OCC)C(=O)c1ccccc1", "growth": "89.8% (inactive)"}, {"compound": "CCCCCCCCCCCCCCCCOc1ccccc1NC(=O)CC(C)=O", "growth": "113% (inactive)"}, {"compound": "CC1(c2ccccc2)CO1", "note": "(centres undefined)", "growth": "102% (inactive)"}, {"compound": "Cc1ccc(C)c(CN(C)C)c1O", "growth": "98.2% (inactive)"}, {"compound": "O=Cc1ccc(O)c(O)c1", "growth": "95.8% (inactive)"}, {"compound": "C/C(=N\\N=C(/C)c1cccc([N+](=O)[O-])c1)c1cccc([N+](=O)[O-])c1", "growth": "79.6% (inactive)"}, {"compound": "Cc1nc(C)c(C(=O)O)cc1C(=O)O", "growth": "115% (inactive)"}, {"compound": "CCN(CC)CCCC(C)NC(=S)N/N=C(\\C)c1ccccn1", "note": "(centres undefined)", "growth": "36.1% (inactive)"}, {"compound": "COc1ccc(-c2csc(NC(=O)Nc3nc(-c4ccc(OC)cc4)cs3)n2)cc1", "growth": "70.3% (inactive)"}, {"compound": "NC(CSSCC(N)C(=O)O)C(=O)O", "note": "(centres undefined)", "growth": "2.42% (active)"}, {"compound": "Cc1cc(Cc2ccccc2)c(O)c(Cc2ccccc2)c1", "growth": "91.1% (inactive)"}, {"compound": "NNc1ncnc2nc[nH]c12", "growth": "16.4% (inactive)"}, {"compound": "CCCOCc1cn[nH]n1", "growth": "102% (inactive)"}, {"compound": "CCN(C(=O)Nc1ccccc1Cl)c1ccccc1", "growth": "101% (inactive)"}, {"compound": "Cc1ccc(O)c(N)c1", "growth": "104% (inactive)"}, {"compound": "CC(C)(C)NCCC(O)c1cc(C(F)(F)F)nc2c(C(F)(F)F)cccc12", "note": "(centres undefined)", "growth": "83.6% (inactive)"}, {"compound": "CC1CC2C3CCC4=CC(=O)CCC4(C)C3CCC2(C)C1(O)C(=O)CO", "note": "(centres undefined)", "growth": "105% (inactive)"}, {"compound": "c1cc(CNCCNCc2ccncc2)ccn1", "growth": "97% (inactive)"}, {"compound": "CC(C)Sc1ncnc2nc[nH]c12", "growth": "107% (inactive)"}, {"compound": "Cc1cc2nc(C)c(C)nc2cc1C", "growth": "94.2% (inactive)"}, {"compound": "NNC(=O)CCCCl", "growth": "104% (inactive)"}, {"compound": "COc1cccc(N=CNc2cccc(OC)c2)c1", "growth": "104% (inactive)"}, {"compound": "Cc1c(Cl)cccc1NC(=S)NC(=O)c1ccccc1", "growth": "92.2% (inactive)"}, {"compound": "Cc1[nH]c(=S)[nH]c(=O)c1C", "growth": "89.8% (inactive)"}, {"compound": "COc1cc(-c2ccc(NC(=O)CC(C)=O)c(OC)c2)ccc1NC(=O)CC(C)=O", "growth": "94.8% (inactive)"}, {"compound": "Clc1ncnc2nc[nH]c12", "growth": "102% (inactive)"}, {"compound": "CN(C)c1ncnc2c1cnn2C", "growth": "94.7% (inactive)"}, {"compound": "CC1CC(C)S(=O)(=O)C1", "note": "(centres undefined)", "growth": "92% (inactive)"}, {"compound": "Cc1cc(C(=O)NN)c(C#N)c(=O)[nH]1", "growth": "100% (inactive)"}]}]}
